Measurements as given in the supplement of paper PMC8371130.
Structures can show the parent of a compound that is named as a salt.

Tested on: HL-1
Assay: relative cell viability (CellTiter-Glo) vs DMSO control (% of DMSO control); higher = more viable cells
Details: oxygen condition: hypoxia 48 h (1% O2) + reoxygenation 24 h; 200 nM
Summary of the method: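 In 384-well plates, 1000 HL-1 mouse atrial cardiomyocytes per well were plated with compounds at 40, 200, 1000 or 5000 nM in 0.01% DMSO. Hypoxia at 1% O2 for 48 h began one day later and was followed by 24 h of reoxygenation, with parallel plates held in normoxia. CellTiter-Glo luminescence gave cell viability relative to vehicle-treated control cells.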

In order of falling relative cell viability:
1. C[C@]12CC[C@@H]3c4ccc(O)cc4C[C@@H](CCCCCCCCC[S+]([O-])CCCC(F)(F)C(F)(F)F)[C@H]3[C@@H]1CC[C@@H]2O (stereo partly drawn) [Fulvestrant]  113
2. c1ccc2c(CC3=NCCN3)cccc2c1 [Naphazoline hydrochloride]  111
3. COc1ccccc1OCCNCC(O)COc1cccc2[nH]c3ccccc3c12 (stereo not drawn) [Carvedilol]  110
4. NC12CC3CC(CC(C3)C1)C2 [Amantadine hydrochloride]  110
5. NC(=O)NO [Hydroxyurea]  109
6. CCCC(CCC)C(=O)O [Divalproex sodium]  109
7. Cc1cn([C@H]2C[C@H](N=[N+]=[N-])[C@@H](CO)O2)c(=O)[nH]c1=O [Zidovudine]  109
8. Cc1onc(-c2ccccc2)c1C(=O)N[C@@H]1C(=O)N2[C@@H]1SC(C)(C)[C@@H]2C(=O)O [Oxacillin sodium monohydrate]  107
9. CCNC(=O)CCC/C=C\C[C@@H]1[C@@H](/C=C/[C@@H](O)CCc2ccccc2)[C@H](O)C[C@@H]1O [Bimatoprost]  107
10. CCCCCCCCOc1ccccc1C(=O)Nc1ccc(C(=O)OCC[N+](C)(CC)CC)cc1 [Otilonium Bromide]  107
11. Clc1ccc2nsnc2c1NC1=NCCN1 [Tizanidine HCl]  106
12. N=C(N)NC(=O)c1nc(Cl)c(N)nc1N [Amiloride hydrochloride]  105
13. NC(=O)N1c2ccccc2CC(=O)c2ccccc21 [Oxcarbazepine]  105
14. C=CC[C@@H]1/C=C(\C)C[C@H](C)C[C@H](OC)[C@H]2O[C@@](O)(C(=O)C(=O)N3CCCC[C@H]3C(=O)O[C@H](/C(C)=C/[C@@H]3CC[C@@H](O)[C@H](OC)C3)[C@H](C)[C@@H](O)CC1=O)[C@H](C)C[C@@H]2OC  105
15. NCC(=O)CCC(=O)O [5-Aminolevulinic acid hydrochloride]  104
16. CNCC[C@@H](Oc1ccccc1C)c1ccccc1 [Atomoxetine HCl]  104
17. C[C@@H]1CCN(C(=O)CC#N)C[C@@H]1N(C)c1ncnc2[nH]ccc12 [Tofacitinib citrate]  104
18. N=C(N)Nc1ccc(C(=O)Oc2ccc3cc(C(=N)N)ccc3c2)cc1 [Nafamostat mesylate]  104
19. S=c1[nH]cnc2nc[nH]c12 [Mercaptopurine]  104
20. CCOc1nc2cccc(C(=O)OC(C)OC(=O)OC3CCCCC3)c2n1Cc1ccc(-c2ccccc2-c2nn[nH]n2)cc1 (stereo not drawn) [Candesartan cilexetil]  104
21. CC(=O)[C@H]1CC[C@H]2[C@@H]3CC=C4C[C@@H](O)CC[C@]4(C)[C@H]3CC[C@]12C [Pregnenolone]  103
22. C#C[C@]1(OC(C)=O)CC[C@H]2[C@@H]3CCC4=C[C@@H](OC(C)=O)CC[C@@H]4[C@H]3CC[C@@]21C [Ethynodiol diacetate]  103
23. Nc1nnc(-c2cccc(Cl)c2Cl)c(N)n1 [Lamotrigine]  102
24. NCCCC(O)(P(=O)(O)O)P(=O)(O)O [Alendronate]  102
25. CC(=O)Oc1ccccc1C(=O)O [Aspirin]  101
26. CC[C@H]1OC(=O)[C@H](C)[C@@H](O[C@H]2C[C@@](C)(OC)[C@@H](O)[C@H](C)O2)[C@H](C)[C@@H](O[C@@H]2O[C@H](C)C[C@H](N(C)C)[C@H]2O)[C@](C)(OC)C[C@@H](C)C(=O)[C@H](C)[C@@H](O)[C@]1(C)O [Clarithromycin]  101
27. O=C(O)Cc1cc(I)c(Oc2ccc(O)c(I)c2)c(I)c1 [Tiratricol]  99.5
28. CCN(Cc1ccncc1)C(=O)C(CO)c1ccccc1 (stereo not drawn) [Tropicamide]  99.4
29. CN(C)CCCN1c2ccccc2CCc2ccccc21 [Imipramine HCl]  98.9
30. CCCOc1ccc(C(=O)OCCN(CC)CC)cc1N [Proparacaine HCl]  98.9
31. N[C@@H]1CN(c2c(F)cc3c(=O)c(C(=O)O)cn([C@@H]4C[C@@H]4F)c3c2Cl)CC12CC2 [Sitafloxacin hydrate]  98.6
32. CC(C)(C(=O)O)c1ccc(C(O)CCCN2CCC(C(O)(c3ccccc3)c3ccccc3)CC2)cc1 (stereo not drawn) [Fexofenadine HCl]  96.5
33. CC(C)c1c(C(=O)Nc2ccccc2)c(-c2ccccc2)c(-c2ccc(F)cc2)n1CC[C@@H](O)C[C@@H](O)CC(=O)O [Atorvastatin calcium]  95.8
34. C[C@@H](Oc1cc(-c2cnn(C3CCNCC3)c2)cnc1N)c1c(Cl)ccc(F)c1Cl [Crizotinib]  92.1
35. CC(=O)OCC(=O)[C@@]12OC(C)(C)O[C@@H]1C[C@H]1[C@@H]3C[C@H](F)C4=CC(=O)C=C[C@]4(C)[C@@]3(F)[C@@H](O)C[C@@]12C [Fluocinonide]  91.8
36. CCCCCCNC(=O)n1cc(F)c(=O)[nH]c1=O [Carmofur]  83.8
37. CCC[C@H](N[C@@H](C)C(=O)N1[C@H](C(=O)O)C[C@@H]2CCCC[C@@H]21)C(=O)OCC [Perindopril Erbumine]  81
38. O=C(Nc1ccc([N+](=O)[O-])cc1Cl)c1cc(Cl)ccc1O [Niclosamide]  3.13
